Source: PubChem BioAssay AID1863 (Southern Research Specialized Biocontainment Screening …, 2009)
Screen size: about 300,000 compounds; about 480 (0.16%) were called active.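 How the source made its calls: active means inhibition over 29.93%, a cutoff 3 SD above the screen mean, later confirmed by dose response; inconclusive means inhibition over 29.93% but no dose response follow-up; inactive means inhibition at most 29.93% or unconfirmed.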 Not all results are given here. Potency and affinity values are given separately.

Assay: inhibitors of PhoP regulon expression, primary screen, Salmonella Typhimurium, GFP reporter (AID 1863);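 further: 0% = low Mg2+ inducing control and 100% = high Mg2+ repressing control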
Settings: S. Typhimurium PhoP-regulated promoter GFP reporter, 4 h; at 50 µM; hits give high values

inhibition, inactive:
CC(=O)c1c(C)n([O-])c2cc(C)ccc2[n+]1=O -0.54%
CC(=O)c1c(C)n([O-])c2ccc(C)cc2[n+]1=O 0.85%
COc1ccc2c(c1)[n+](=O)c(C(C)=O)c(C)n2[O-] 7.33%
O=[n+]1c2c(n([O-])c3cc(F)c(F)cc31)CCCC2 -5.91%
Cc1ccc(NC2c3ncccc3C(=O)N2Cc2ccco2)c(C)c1 (configuration not stated) -7.26%
O=C(CCSCCC(=O)N1CCCC1)N1CCCC1 0.69%
Cc1c(C)n2c(SCC(=O)NC3CCCCC3)nnc2[nH]c1=O 2.36%
CC(=O)c1c(N2CCN(c3ccc(F)cc3)CC2)nc(=S)n(Cc2ccccc2)c1C -9.08%
CCN(CC)CC(=O)Nc1ccc(-c2ccc(NC(=O)CN(CC)CC)c(OC)c2)cc1OC -5.12%
O=C(O)c1ccc(NC(=O)C(c2ccccc2)c2ccccc2)cc1 -7.69%
COc1cccc(C2c3[nH]c4ccccc4c3CCN2C(=O)Cn2cncn2)c1OC (configuration not stated) -2.77%
CCN(CC)C(=O)Oc1nnc(SC(C)C)n1-c1ccc(Cl)cc1 -0.67%
O=C(Nc1nc(-c2ccccn2)cs1)c1ccc(Br)s1 8.88%
O=C(Nc1nc(-c2cccs2)cs1)c1ccc(Cl)s1 7.37%
CCOC(=O)c1c(C)[nH]c(C(=O)COC(=O)CNC(=O)c2ccccc2Cl)c1C -9.12%
Cc1occc1C(=O)NC(C)C(C)(C)C (configuration not stated) 0.78%
Cc1ccccc1CSCCC(=O)NCCC1=CCCCC1 6.03%
Cn1c(=O)c(-c2ccccc2)nc2ccccc21 -3.46%
Cn1nc(-c2ccc(Cl)cc2)nc2c(=O)n(C)c(=O)nc1-2 20.5%
COc1ccccc1NCC(O)Cn1c2ccccc2c2ccccc21 (configuration not stated) -3.61%
COc1ccc(CCNCC(O)Cn2c3ccccc3c3ccccc32)cc1OC (configuration not stated) -4.43%
COc1ccc(NC(=O)C2=NN(C3CCS(=O)(=O)C3)C(=O)CC2)cn1 (configuration not stated) 3.89%
O=C(CSc1oc(-c2cccs2)nc1S(=O)(=O)c1ccc(F)cc1)NCC1CCCO1 (configuration not stated) -4.95%
CSC[C@H](NC(=O)Cc1c(C)c2cc3c(C)c(C)oc3cc2oc1=O)C(=O)N[C@@H](Cc1ccccc1)C(=O)O 5.06%
Cc1ccc(C(=O)CC(=O)c2ccccc2)cc1 6.5%
Cc1ccc(C(=O)Nc2ccccc2Sc2ccccc2)cc1 -6.94%
COc1cccc(NC(=O)CCC2CCN(C(=O)c3sccc3C)CC2)c1 -6.68%
O=C(CCNC(=O)c1ccc([N+](=O)[O-])cc1)NCCc1ccc(Cl)cc1 8.36%
COCCCn1c(=O)c2sccc2n2c(CCCC(=O)N(C)Cc3ccco3)nnc12 -1.76%
Cn1ccnc1SCC(=O)NC1CC1 6.54%
Cc1cc(Nc2ccccc2)nc(NCc2ccccc2)n1 19.9%
Cc1cc(Nc2cccc(F)c2)nc(NCc2ccccc2)n1 4.66%
Cc1[nH]c(=O)[nH]c(=O)c1S(=O)(=O)Nc1ccc(Cl)c([N+](=O)[O-])c1 5.49%
O=Cc1ccc2ccc3cccnc3c2n1 -0.13%
O=S1(=O)NC(=NCCc2ccccn2)c2ccccc21 10.3%
CCOC(=O)c1ccc2c(c1)NC(=O)C(N1CCN(c3ccc(OC)cc3)CC1)S2 (configuration not stated) 8.89%
COc1ccc(N(C(=O)c2ccncc2)S(=O)(=O)c2cccs2)cc1 8.99%
Cc1ccccc1-n1c(SCC(=O)c2cc(C)n(C)c2C)nnc1-c1ccncc1 -15.5%
O=C(N/N=C/c1ccc[nH]1)c1ccc([N+](=O)[O-])cc1 5.92%
O=C(N/N=C/c1ccc[nH]1)c1cccc([N+](=O)[O-])c1 2.02%
Cn1c(CCCOc2ccc(Cl)cc2Cl)nnc1SCC(=O)Nc1ccc(F)c(Cl)c1 -2.33%
CCC(=O)c1ccc(OCC(=O)OCC(=O)c2cc(C)n(CC3CCCO3)c2C)cc1 (configuration not stated) -5.94%
CCOC(=O)N1CCN(S(=O)(=O)c2ccc(C(=O)N(CCN(C)C)c3nc4ccc(Cl)cc4s3)cc2)CC1 14%
CCOc1c(Cl)cc(CNCc2ccncc2)cc1OC 2.05%
O=C(Nc1ncccc1O)C1CCN(S(=O)(=O)c2ccc3ccccc3c2)CC1 -9.16%
CCOC(=O)Cn1c2c(c(=N)c3ccccc31)CCC2 3.57%
CCn1c2c(c(=N)c3c1CCC3)CCCC2 -3.7%
CCCCCCn1c2c(c(=N)c3c1CCC3)CCC2 12.9%
CCCCCn1c2c(c(=N)c3ccccc31)CCC2 12.1%
CCn1c2c(c(=N)c3c1CCC3)CCC2 -5.05%
CCCCn1c2c(c(=N)c3c1CCC3)CCC2 -14.8%
CCCn1c2c(c(=N)c3c1CCC3)CCCC2 -0.71%
CCCCCCCn1c2c(c(=N)c3c1CCC3)CCCC2 5.7%
CCOn1c(SCC)nc2ccccc2c1=O 5.58%
CC(C)c1ccc(NC(=O)CCCN2C(=S)NC(C)(C)CC2C)cc1 (configuration not stated) 3.65%
COC(=O)c1ccc(NC(=O)CN2CCN(c3ccccc3C)CC2)cc1 -8.21%
O=C(Nc1ccccc1)c1cc(S(=O)(=O)NCc2ccncc2)ccc1Cl -1.47%
CCc1c(C(=O)NNC(=S)NCC2CCCO2)csc1C (configuration not stated) 8.11%
COc1ccc(OC)c(-c2csc(NC(=O)c3ccccc3F)n2)c1 -4.14%
Cc1cc(C)c2cc(C=O)c(Cl)nc2c1 3.78%
CCOC(=O)CN1CC23C=CC(O2)C(C(=O)NCc2ccc(C)cc2)C3C1=O (configuration not stated) 10.7%
CC(C)CCNC(=O)C12CN(Cc3ccccc3)CC1C(c1ccc([N+](=O)[O-])cc1)=NO2 (configuration not stated) 16.1%
